# Assay results from patent publication US20150152398, “Endoribonuclease and Methods of Use Thereof” (The Regents of the University of California, published 2015).
# Biological target: T1, TtCas6A (TTHA0078, Cas6) (Thermus thermophilus HB8)
# T1 chain: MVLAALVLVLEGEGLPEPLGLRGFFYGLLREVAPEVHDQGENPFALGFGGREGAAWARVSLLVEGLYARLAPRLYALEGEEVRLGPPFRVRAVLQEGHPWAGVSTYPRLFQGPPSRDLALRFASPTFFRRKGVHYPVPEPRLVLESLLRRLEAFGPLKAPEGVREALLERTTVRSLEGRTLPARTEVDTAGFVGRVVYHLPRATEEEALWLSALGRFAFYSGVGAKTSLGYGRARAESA
# Experiment: EMSA; closing base pair; Kd in FIG. 24C only
# Conditions: chain copies: 2 stated (dimer in solution); hairpin; ssRNA; [20,25]
# Excerpt: FIG. 22 illustrates that TtCas6A and TtCas6B both cleave repeats R1 and R3 and retain their cleaved products. (A) Sequences and predicted secondary structures of T. thermophilus CRISPR repeats. Sites of cleavage are indicated with blue arrows. TtCas6e (TTHB192) cleaves repeat R2, while TtCas6A (TTHA0078) and TtCas6B (TTHB231) both cleave repeats R1 and R3. (B) Cleavage product binding affinities of TtCas6A and TtCas6B enzymes. Maltose binding protein (MBP)-fused TtCas6A or TtCas6B were bound to in 5′-radiolabelled, vitro transcribed R1 and R3 RNAs. Bound and unbound fractions were resolved by electrophoresis on a native polyacrylamide gel and visualized by phosphorimaging. The data for these and all subsequent binding assays were fit with standard binding isotherms (solid line). […] RNA cleavage was monitored using denaturing polyacrylamide gel electrophoresis. […]
# To test the importance of the stem sequence for substrate RNA recognition by TtCas6A, a series of EMSAs was performed using R1 repeat-derived RNAs that carried single base pair substitutions (C-G→A-U). […] This is consistent with the observation that the lower three C-G base pairs are specifically read out by Arg129. The binding defect observed upon mutation of the closing (uppermost) base pair could be due to loss of stability of the stem-loop structure, which is determined by the closing base-pair (Serra et al, 1993). […]
row,Sequence,binding signal
1,GUUGCAAGGGAUUGAGCCCAGUAAUGGGAU,~5 fold lower affinity than wild-type RNA
